Screens as filed in PubChem BioAssay.
RORgamma inh: ROR gamma (mouse) transcription inhibition; Drosophila S2 Gal4-RORgamma UAS-luciferase reporter, 20 h; actives 5.4% (n = 310,000); Potency, µM (series often up to 53.6 µM), for the others: at the highest dose activity change, negative = inhibition, most hits filed as inhibitors; AID 2551; also: % is scaled to controls: 0 for no effect and ±100 for the full control effect; nearly all actives have a fitted effect of over 60% in size
Target sequence (P51450 whole entry, looked up, the tested form may be a part): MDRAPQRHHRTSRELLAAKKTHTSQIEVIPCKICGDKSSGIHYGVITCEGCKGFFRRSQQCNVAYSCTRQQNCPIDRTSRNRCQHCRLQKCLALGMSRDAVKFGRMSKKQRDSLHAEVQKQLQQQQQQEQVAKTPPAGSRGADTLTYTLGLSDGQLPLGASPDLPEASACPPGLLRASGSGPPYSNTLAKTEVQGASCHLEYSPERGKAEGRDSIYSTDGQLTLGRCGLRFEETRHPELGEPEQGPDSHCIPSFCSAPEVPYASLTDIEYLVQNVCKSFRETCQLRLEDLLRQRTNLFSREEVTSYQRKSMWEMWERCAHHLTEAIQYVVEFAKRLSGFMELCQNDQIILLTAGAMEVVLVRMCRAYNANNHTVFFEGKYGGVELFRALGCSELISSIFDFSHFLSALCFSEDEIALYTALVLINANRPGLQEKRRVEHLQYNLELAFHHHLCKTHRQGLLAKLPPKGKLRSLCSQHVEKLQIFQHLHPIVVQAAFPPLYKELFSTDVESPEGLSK
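ROR gamma transcriptional activity was tracked as Gal4-UAS luciferase output in stably transfected Drosophila Schneider cells, with compound added 1 hr before 700 uM copper sulfate induction and a 20 hr ambient-temperature incubation.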
Gal4-VP16 FLuc: inhibits Gal4-VP16 luciferase reporter, ROR gamma counter-screen | Potency, µM (titrated, usually from 53.6 µM), for inactives: top-dose activity, negative = inhibition, most hits filed as inhibitors | Drosophila S2 Gal4-VP16 UAS-luciferase, luminescence, 20 h | AID 2546 | actives 3.5% (n = 310,000);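 also: Gal4-VP16 expression switched on by copper sulfate through the metallothionein promoter; % is scaled to controls: 0 for no effect and ±100 for the full control effect; nearly all actives have a fitted effect of over 50% in size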
BCR signal inh: chronic active BCR signaling inhibition | actives 0.05% (n = 340,000) | Potency, µM (highest dose often 46.1 µM), for inactives: at the top dose activity change, negative = inhibition, most hits filed as inhibitors | ABC-DLBCL IkBa-CBG/CBR reporter, luminescence ratio, 4 h; active = well fitted inhibition curve with a large enough effect in the signal ratio, with a control signal flat, not every such curve was filed as active; inconclusive = small, poorly fitted or top-dose-only effect, or effect the other way, or a change in a side signal; the % refers to the signal ratio;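 also: plate controls were basal doxycycline-induced cells for no effect and cells given 10 µM MG132 for full effect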
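TMD8 ABC-DLBCL cells carrying doxycycline-inducible green luciferase fused to IkappaBalpha plus unfused red luciferase were exposed to compounds (up to 46 uM) for 4 hrs at 37C. Activity came from the overlap-corrected green/red luminescence ratio.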
uPA surface inh: blocks generation of uPA at the cell surface. Potency, µM (top dose mostly 38.3 µM), inactives show top-dose activity change, negative = inhibition, usual class: inhibitors. cell surface uPA generation assay, qHTS. actives 0.31% (n = 330,000); active = well fitted inhibition curve with a large enough effect; inconclusive = small, poorly fitted or top-dose-only effect; inactive = no such curve, though single readings can be large or run the other way; tested in mouse RAW 264.7 cells; also: % is scaled to controls: 0 for no effect and ±100 for the full control effect; nearly all actives have a fitted effect of over 55% in size
Integrin act MD: activates integrin-mediated alleviation for muscular dystrophy; alpha7betagal myoblasts, beta-gal FDG fluorescence, 48 h; Potency, µM (top dose mostly 38.3 µM), for inactives: top-dose activation, most hits filed as activators; actives 0.064% (n = 350,000);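 also: 100% = response of the positive control SU9516; nearly all actives have a fitted effect of over 60% in size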
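Alpha7betagal+/- myoblasts (passage 13) were plated 16-24 hr, then exposed to compounds (1:260 dilution of DMSO stock) for 48 hours at 37C. After MPER lysis, β-galactosidase reporter activity was read as FDG fluorescence (ex 480/em 540) after 30 minutes.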
Mito fusion yeast: inhibitors of mitochondrial division or activators of mitochondrial fusion; S. cerevisiae fusion-defective mutant growth rescue, CellTiterGlo 48 h; Potency, µM (doses to about 46.1 µM), for inactives: at the highest dose growth rescue (activation), most hits filed as activators; actives 0.23% (n = 320,000); also: % of control where 0% means no effect; nearly all actives have a fitted effect of over 45% in size
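Compounds are tested for their ability to restore growth of mitochondrial fusion-defective yeast strains at non-permissive 37C in YPEG medium over 48 hours. Viability is quantified by luciferase luminescence.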
Starred values were filed as active, the others as inactive; ? = inconclusive; . = no result given; [ ] = dose if it differs, or a comment. This is a sample that favours compounds with a hit; in the whole collection about 5.5% have one here. Unless noted, calls follow the shape of the dose curve; as a rule, active = well fitted curve in the direction sought with a large enough effect; inconclusive = small, poorly fitted or top-dose-only effect, or another doubt; inactive = no such curve, though single readings can be large; an effect the other way counts as inactive or inconclusive. Potency is read from the fitted curve at half-maximal effect.

SMILES	RORgamma inh	Gal4-VP16 FLuc	BCR signal inh	uPA surface inh	Integrin act MD	Mito fusion yeast
O=C(Nc1nccs1)c1ccc(Cl)c(S(=O)(=O)N2CCCCC2)c1	10µM*	?	.	5.0%	-4.1%	-18.6%
Cc1sc2ncnc(Sc3ccccc3C(=O)Nc3ccc(C#N)cc3)c2c1C	3.5%	-6.7%	-0.3%	-4.6%	-15.3%	12.6µM*
COc1cccc(C(=O)N2N=C(c3ccccn3)CC2(O)C(F)(F)F)c1 (stereo not given)	2µM*	5.01µM*	?	?	-66.4%	14.6%
COCCCNC(=S)N1CCN(c2ccccc2)CC1	23.6%	24.2%	-2.6%	-2.9%	-5.9%	5.7%
CCN(CC)Cc1nc2c(c(=O)[nH]1)C(CC)(CC)Cc1ccccc1-2	1.58µM*	5.01µM*	0.1%	7.2%	-49.3%	-5.6%
CCN(CC)c1ccc(/C=C2/SC(=O)N(C(C)C)C2=O)o1	5.01µM*	2.82µM*	?	-11.5%	-69.5%	2.4%
CCOC(=O)c1sc(NC(C)=O)cc1C	3.4%	13.2%	?	8.4%	-6.3%	10.4%
N#C/C(=C/c1cccs1)c1nc2ccccc2[nH]1	?	-21.0%	?	-1.3%	15.7%	?
CCOC(=O)C1=C(C)NC(=O)NC1c1ccc(-c2ccc(Cl)cc2)o1 (stereo not given)	-20.7%	-7.2%	?	.	?	0.6%
COc1ccc(/C=C(\NC(=O)c2ccc(C)cc2)C(=O)Nc2ccc(C(=O)O)cc2)cc1	-2.5%	10.3%	8.7%	4.6%	11.2µM*	1.9%
CC(=O)Nc1ccc(C(=O)OCc2ccc(Br)cc2)cc1	27.6%	-0.6%	?	-0.8%	6.6%	15.8µM*
COC(=O)C1C2CC3c4[nH]c5cc(OC)ccc5c4CCN3CC2CC(OC)C1OC (stereo not given)	-6.6%	1.5%	.	.	.	.
O=C(NC1=NCCS1)c1ccccc1OCc1ccccc1Cl	10µM*	?	2.4%	0.3%	26.5%	-0.9%
O=c1[nH]c2ccccc2nc1/C=C/c1ccc(F)cc1	49.6%	-2.3%	?	-15.0%	-24.3%	2.2%
COc1ccc(C(=O)NC(=S)Nc2ccc(N3CCN(C(C)=O)CC3)cc2)cc1[N+](=O)[O-]	?	17.8µM*	-0.6%	-4.2%	-15.4%	-8.4%
Cc1[nH]n(C(N)=S)c(=O)c1C(c1ccccc1)C(C#N)C#N (stereo not given)	10µM*	10µM*	?	-4.2%	-4.1%	-6.0%
O=C(/C=C/c1ccc2c(c1)OCO2)N1CCN(c2n[nH]c(=O)[nH]c2=O)CC1	-4.3%	5.1%	-2.6%	-0.6%	5.4%	2.8%
COc1cccc(/C=N/NC(N)=S)c1OCc1ccccc1Cl	3.16µM*	3.98µM*	-18.7%	2.0%	17.0%	25.0%
CCCCn1c(N)c(N(CCOC)C(=O)CCS(=O)(=O)c2ccc(Cl)cc2)c(=O)[nH]c1=O	.	.	?	5.0%	18.6%	11.0%
CCC(=O)Nc1ccc(N2CCCCC2)cc1	?	4.8%	-14.5%	-7.7%	29.6%	0.3%
COc1cc2cc3c4cc(OC)c(OC)cc4cc[n+]3c(C)c2cc1OC	32.0%	-7.9%	.	.	.	.
CCN(CC)C(=O)n1c(Cc2ccccc2)nc2ccccc21	-0.8%	6.0%	-13.0%	-1.5%	-15.5%	-11.1%
Cc1cc(C)nc(-n2nc(C)c(Oc3ccccc3O)c2C)n1	10µM*	?	-0.7%	9.7%	-15.9%	5.8%
Cc1cccc(NC(=O)CCCn2c(=S)[nH]c3ccccc3c2=O)c1	11.2µM*	3.7%[10 µM]	-25.2%	4.2%	?	1.7%
Cc1cccc(CN2CCC(C(=O)Nc3cccc(-c4cccc(F)c4)c3)CC2)n1	7.08µM*	?	-5.0%	-21.3%	-42.0%	-38.3%
SMILES	RORgamma inh	Gal4-VP16 FLuc	BCR signal inh	uPA surface inh	Integrin act MD	Mito fusion yeast
S=c1[nH]nc(-c2ccccc2)n1/N=C/C=C/c1ccco1	2.82µM*	3.16µM*	7.7%	1.9%	-44.1%	1.1%
O=c1cc(-c2ccccc2)[nH]c2cc(Cl)ccc12	1.8%[96.6 µM]	-8.0%[96.6 µM]	-9.1%	0.0447µM*	-13.7%	0.4%
Cc1cccc(C(=O)Oc2ccc(/C=N/NC(=O)c3ccccc3O)cc2)c1	3.55µM*	3.55µM*	?	-4.3%	3.2%	3.7%
Cc1ccc2nc(NC(=O)CSCC(=O)OCC(=O)c3ccc(Br)cc3)sc2c1	3.16µM*	3.16µM*	?	-5.3%	19.5%	3.0%
S=c1[nH]nc(-c2cc(-c3ccccc3)n[nH]2)n1/N=C/c1ccc(Cl)cc1	?	?	?	-11.3%	26.4%	2.0%
COc1ccc2c(c1)Cc1sc(NC(=O)c3ccccc3)nc1-2	11.2µM*	-25.8%	?	3.2%	2.9%	-1.7%
Cc1cc(O)cc(O)c1C(=O)OC1(C)C(=O)C=C2C=C(/C=C/C(=O)O)OC=C2C1=O (stereo not given)	-5.2%	-10.1%	.	.	.	.
COC(=O)c1ccc(CNC(=O)[C@@H]2CCCN2S(=O)(=O)c2ccccc2F)cc1	.	.	-0.3%	-3.1%	14.6%	.
CC[N+](CC)(CC)CC[C@](O)(c1ccccc1)C1CCCCC1	-1.2%[2.98 µM]	5.4%[17 µM]	.	.	.	.
Cc1ccc(COC(=O)Cc2coc3cc(O)ccc23)cc1	5.62µM*	7.08µM*	?	-10.9%	-2.7%	3.9%
CC(C)c1cc(NC(=O)CCl)on1	?	?	?	6.31µM*	-63.8%	-26.5%
CC1CCN(S(=O)(=O)c2ccc(NC(=O)c3ccncc3)cc2)CC1	-5.2%	?	?	-0.6%	-20.9%	-3.5%
COc1ccccc1-c1nccc(-n2ccnc2)n1	-21.9%	1.6%	.	.	.	.
CCOC(=O)c1c(N)sc(C(=O)Nc2ccccc2)c1C	?	?	-4.9%	7.94µM*	19.7%	0.5%
CCOC(=O)Nc1nnc(-c2ccccc2OC)s1	?	-2.4%	-9.7%	-12.3%	-13.6%	-1.1%
O=C(N/N=C/c1cccc(OC2CSC2)c1)c1ccccc1O	12.6µM*	0.0%	?	0.9%	2.0%	-1.3%
CC(=O)N(C)c1ccc(N=NC2C(=O)N(C(N)=S)N=C2C)cc1 (stereo not given)	1µM*	2µM*	4.5%	?	6.3%	21.5%
COc1cccc(NC(=O)c2c(C)nn(-c3ccccc3)c2Cl)c1	?	29.4%	-0.7%	?	0.0%	4.4%
CC(C)Cc1ccc(C2=CSC3=NCCN23)cc1	.	.	.	-4.8%	0.0%	.
CN=C1S/C(=C\c2cccc(Cl)c2Cl)C(=O)N1C	.	.	.	-15.7%	-2.3%	.
COc1ccccc1C(=O)NC(=S)Nc1ccc(N2CCN(C(=O)c3ccco3)CC2)cc1	-12.8%	10µM*	2.9%	-17.8%	-0.6%	-5.2%
O=C(CCSCCC(=O)Nc1c(F)c(F)c(F)c(F)c1F)Nc1c(F)c(F)c(F)c(F)c1F	-8.3%	2.1%	-0.2%	5.7%	3.1%	-1.7%
CCCCCCCC(=O)N/N=C(/C)c1c(O)cc(C)oc1=O	8.91µM*	22.4µM*	0.6%	.	-13.6%[7.66 µM]	-3.9%
Cc1cccc(C(=O)NNC(=O)c2c(O)c3ccccc3n(C)c2=O)c1	-25.8%	-32.0%	?	1.8%	0.8%	-15.0%
